Results published in ChEMBL document CHEMBL4296182, “CO-ADD screening of NIH NCI Diversity Set V”.
For part of these data: Measured potencies and affinities stand elsewhere.

What was measured:
[1] = test system: Staphylococcus aureus; assay: Antibacterial activity against Staphylococcus aureus MRSA ATCC 43300 (CO-ADD:GP_020); MIC in CAMBH media using NBS plates, by Resazurin F(560/590); format: functional; conditions: Concentration 20 uM, ASSAY_TEST Inhibition of Bacterial Growth, detection method Resazurin, Fluorescence (ex560/em590), MEDIA CAMHB, plate type 384well, CORNING #3640, time 18 hr
[2] = test system: Acinetobacter baumannii; assay: Antibacterial activity against Acinetobacter baumannii ATCC 19606 (CO-ADD:GN_034); MIC in CAMBH media using NBS plates, by Resazurin F(560/590); format: functional; conditions: Concentration 20 uM, ASSAY_TEST Inhibition of Bacterial Growth, detection method Resazurin, Fluorescence (ex560/em590), MEDIA CAMHB, plate type 384well, CORNING #3640, time 18 hr
[3] = test system: Escherichia coli; assay: Antibacterial activity against Escherichia coli ATCC 25922 (CO-ADD:GN_001); MIC in CAMBH media using NBS plates, by Resazurin F(560/590); format: functional; conditions: Concentration 20 uM, ASSAY_TEST Inhibition of Bacterial Growth, detection method Resazurin, Fluorescence (ex560/em590), MEDIA CAMHB, plate type 384well, CORNING #3640, time 18 hr
[4] = test system: Klebsiella pneumoniae; conditions: Concentration 20 uM; ASSAY_TEST Inhibition of Bacterial Growth; detection method Absorption (OD600); MEDIA CAMHB; plate type 384well; NBS; CORNING #3640; time 18 hr
[5] = test system: Candida albicans; conditions: 20 µM
[6] = test system: Cryptococcus neoformans; conditions: Concentration 20 uM; ASSAY_TEST Inhibition of Fungal Growth; detection method Resazurin; Absorption (OD600-OD570); plate type 384well; NBS; CORNING #3640

Structure (SMILES)	Inhibition [1]	Inhibition [2]	Inhibition [3]	Inhibition [4]	Inhibition [5]	Inhibition [6]
CN1C(=C=Cc2cc(I)c(O)c(I)c2)C(C)(C)c2ccccc21	20.66%	1.84%	10.92%	7.2%	6.34%	5.51%
CCCC1OC(c2cc3c(cc2Cl)OCO3)OCC1CC (configuration not stated)	3.15%	-17.34%	11.31%	6.46%	5.6%	-15.5%
CSc1nsc(NN)n1	4.83%	-22.35%	5.94%	8.53%	8.71%	-11.9%
CCc1oc2ccccc2c1C(=O)c1cc(Br)c(O)c(Br)c1 [BENZBROMARONE]	-12.4%	-9.24%	7.93%	12.45%	9.57%	-6.93%
Oc1nc(S)ncc1Oc1ccc(Cl)cc1Cl	8.02%	11.12%	2.19%	10.84%	6.27%	-6.95%
Cc1cc2nc3ccc(N(C)C)cc3[s+]c2cc1N.[Cl-] [TOLONIUM CHLORIDE]	-5.05%	-12.21%	2.47%	19.75%	1.87%	-7.34%
CCOc1ccc(NC(=O)Nc2cc(C(C)C)ccc2C)cc1	-18.22%	0.23%	-12.49%	0.84%	0.78%	21.16%
Oc1ccc(Nc2ccnc3cc(Cl)ccc23)cc1	-0.21%	16.04%	-4.01%	17.31%	0.86%	-3.23%
O=C(Nc1cccnc1)c1cccc([N+](=O)[O-])c1	12.72%	4.9%	8.22%	4.62%	7.68%	-5.39%
C=CCOc1ccnc(-c2ccccc2)n1	-3.88%	-11.54%	5%	9.63%	1.14%	-7.2%
O=C(Nc1cccc([N+](=O)[O-])c1)c1ccc2ccccc2c1O	0.95%	-11.75%	6.76%	12.38%	3.5%	4.47%
CCc1noc2cc(-c3ccccc3)n(C)c(=O)c12	-11.16%	2.9%	-6.9%	8.09%	1.75%	-7.67%
CC(=O)NCC(O)c1ccc([N+](=O)[O-])cc1 (configuration not stated)	9.36%	-9%	7.49%	22.16%	1.24%	2.12%
CCOc1ccc(NC(=O)C2CCCN(C)C2)cc1 (configuration not stated)	8.6%	6.87%	-2.25%	20.11%	9.11%	-4.92%
CCCCCOc1ccc(N2C(=O)C(C)CNC2=S)cc1 (configuration not stated)	15.96%	8.82%	2.34%	9.59%	-1.3%	-8.51%
CC(=O)NC1(C(=O)O)CCCC1	8.27%	-6.77%	8.7%	15.18%	4.3%	0.8%
N=C(N)NC(=N)Nc1ccc(O)cc1	11.3%	-14.34%	13.43%	0.41%	0.07%	-11.16%
CCC1=[N+]([O-])[N+]([O-])=C(c2ccccc2)/C1=N/O	10.92%	10.01%	-4.02%	8.43%	7.14%	-1.35%
ClCC(CNCc1ccccc1)c1ccccc1 (configuration not stated)	7.68%	11.29%	0.62%	19.58%	5.41%	-7.48%
O=C1OCC/C1=C\OCCCO/C=C1\CCOC1=O	-12.85%	-4.57%	-5.06%	8.79%	-0.38%	-11.43%
CCC1(CC)C(=O)NC(=S)N=C1N	2.67%	-4.28%	12.79%	14.22%	7.8%	-2.67%
c1ccc2c(c1)[nH]c1c3ccccc3sc21	12.39%	-1.18%	0.28%	11.83%	5.08%	-2.59%
